About 79,000 compounds went through this panel and 15% of them were active in at least one assay; those are over-represented in the sample as a whole. The source made the active and inactive calls. No stated cut-off is given here; in the data, active means growth inhibition above about 70%; inactive means the rest.
Assays:
[1] = NCI Yeast Anticancer Drug Screen. Data for the mec2-1 strain (AID 157); conditions: S. cerevisiae mec2-1 strain, active compounds read high
Summary of the method: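 Strain: mec2-1 (DNA repair/cell cycle alteration). Compound exposure, then growth measured; inhibition expressed relative to vehicle.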

[2] = NCI Yeast Anticancer Drug Screen. Data for the rad14 strain (AID 159);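 further: 0% = growth of vehicle-treated control cultures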; conditions: S. cerevisiae rad14 strain growth inhibition, active compounds read high
Summary of the method: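 Vehicle-treated cultures served as the baseline for growth inhibition of a DNA repair-mutant yeast strain exposed to each compound.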

[3] = NCI Yeast Anticancer Drug Screen. Data for the sgs1 mgt1 strain (AID 161);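 further: 0% = growth of cultures given vehicle only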; conditions: S. cerevisiae sgs1 mgt1 strain, active compounds read high
Summary of the method: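 Genetically altered yeast, compound exposure, growth inhibition relative to vehicle.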

[4] = NCI Yeast Anticancer Drug Screen. Data for the CLN2oe strain (AID 163);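 further: 0% = growth of vehicle-only control cultures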; conditions: S. cerevisiae CLN2oe strain, active compounds read high
Summary of the method: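 Growth of a genetically modified yeast strain is measured after compound exposure and compared with cultures given vehicle alone.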

[5] = NCI Yeast Anticancer Drug Screen. Data for the cln2 rad14 strain (AID 165);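 further: 0% = growth equal to vehicle treated cultures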; conditions: S. cerevisiae cln2 rad14 strain, active compounds read high
Summary of the method: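 Compounds are applied to the cln2 rad14 yeast strain, and growth is then compared with that of vehicle-treated cultures to give inhibition.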

[6] = NCI Yeast Anticancer Drug Screen. Data for the bub3 strain (AID 167); conditions: S. cerevisiae bub3 mutant strain, active compounds read high
Summary of the method: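 Inhibition values come from growth of compound-treated mutant yeast normalised to vehicle-treated controls.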

[7] = NCI Yeast Anticancer Drug Screen. Data for the wt2 strain (AID 169);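 further: 0% = growth of vehicle-treated yeast cultures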; conditions: S. cerevisiae wt2 strain growth inhibition, active compounds read high
Summary of the method: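 This strain belongs to a panel of yeast strains with defined genetic alterations in DNA damage repair or cell cycle control. Compounds are applied, and growth inhibition is measured against vehicle-treated cultures.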

[8] = NCI Yeast Anticancer Drug Screen. Data for the mlh1 strain (AID 171);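 further: 0% = growth of vehicle-treated control cultures of the same strain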; conditions: S. cerevisiae mlh1 strain growth inhibition, active compounds read high
Summary of the method: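 Growth of the mutant yeast strain after compound exposure, expressed as inhibition relative to vehicle-only controls.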

[9] = NCI Yeast Anticancer Drug Screen. Data for the sgs1 strain (AID 173);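 further: 0% = growth of vehicle-only control cultures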; conditions: S. cerevisiae sgs1 mutant, active compounds read high
Summary of the method: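 Growth of a yeast strain bearing a defined genetic alteration is measured after compound treatment. Inhibition is expressed relative to vehicle-only controls.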

[10] = NCI Yeast Anticancer Drug Screen. Data for the mlh1 rad18 strain (AID 175); conditions: S. cerevisiae mlh1 rad18 strain growth inhibition, active compounds read high
Summary of the method: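 Read-out is yeast growth inhibition, calculated against vehicle-only controls. The compound was applied to a strain engineered with DNA damage repair alterations.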

[11] = NCI Yeast Anticancer Drug Screen. Data for the rad18 strain (AID 177); conditions: S. cerevisiae rad18 mutant growth inhibition, active compounds read high
Summary of the method: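 Growth of the mutant yeast strain after compound exposure, normalised to vehicle-only cultures.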

[12] = NCI Yeast Anticancer Drug Screen. Data for the rad52 strain (AID 147);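 further: 0% = growth of vehicle-treated control cultures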; conditions: S. cerevisiae rad52 mutant growth inhibition, active compounds read high
Summary of the method: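 Compounds are applied to a genetically defined yeast strain lacking normal DNA damage repair, and inhibition of growth is expressed relative to cultures given vehicle only.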

[13] = NCI Yeast Anticancer Drug Screen. Data for the wt1 strain (AID 149);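 further: 0% = growth of vehicle-treated wt1 cultures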; conditions: S. cerevisiae wt1 strain (SPY 50644) growth inhibition, active compounds read high
Summary of the method: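 Vehicle-normalised growth inhibition; strain wt1; compound exposure.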

[14] = NCI Yeast Anticancer Drug Screen. Data for the rad50EPP+ strain (AID 151);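 further: 0% = growth of vehicle-treated control cultures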; conditions: S. cerevisiae rad50 mutant strain, active compounds read high
Summary of the method: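 Compounds were applied to the rad50EPP+ yeast strain, which bears a defined DNA repair alteration, and growth inhibition was determined relative to vehicle-treated cultures.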

[15] = NCI Yeast Anticancer Drug Screen. Data for the mgt1 strain (AID 153); conditions: S. cerevisiae mgt1 mutant growth inhibition, active compounds read high
Summary of the method: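 Strain: mgt1 yeast, one of a set carrying defined DNA damage repair or cell cycle control alterations. Compound-treated growth compared with vehicle.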

[16] = NCI Yeast Anticancer Drug Screen. Data for the rad50 strain (AID 155);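 further: 0% = growth of vehicle-only cultures of the same strain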; conditions: S. cerevisiae rad50 strain growth inhibition, active compounds read high
Summary of the method: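 A DNA repair-deficient yeast mutant serves as the test organism; compound-induced growth inhibition is calculated against vehicle-treated cells.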

[17] = at 5.0 µM (retest, dose inferred, filed as 0.5)
[18] = at 50.0 µM (retest, dose inferred, filed as 5.0)

Measured: growth inhibition

Cc1cc(OCc2nc(N)nc(N)c2-c2ccc(Cl)c(Cl)c2)ccc1[N+](=O)[O-]
active: [3]; [18] 75% | [3]; at 50.0 µM 98.7% | [5]; at 50.0 µM 95% | [6]; at 50.0 µM 79.9% | [10]; [18] 85% | [10]; at 50.0 µM 98.5%
inactive: [1]; at 100.0 µM -10% | [2]; at 1.2 µM -1% | [2]; at 3.7 µM 8% | [2]; at 11.0 µM 3% | [2]; at 33.0 µM 3% | [2]; at 100.0 µM 3% | [3]; [17] 54% | [4]; at 1.2 µM 0% | [4]; at 3.7 µM 2% | [4]; at 11.0 µM 0% | [4]; at 33.0 µM 4% | [4]; at 100.0 µM 6% | [5]; [17] -1% | [5]; [18] 30% | [6]; at 1.2 µM 0% | [6]; at 3.7 µM -1% | [6]; [17] -9% | [6]; at 11.0 µM 0% | [6]; at 33.0 µM -2% | [6]; [18] 53% | [6]; at 100.0 µM 20% | [7]; at 1.2 µM 2% | [7]; at 3.7 µM 4% | [7]; at 11.0 µM 4% | [7]; at 33.0 µM 4% | [7]; at 100.0 µM 5% | [8]; at 1.2 µM 0% | [8]; at 3.7 µM 0% | [8]; at 11.0 µM 0% | [8]; at 33.0 µM -1% | [8]; at 100.0 µM 13% | [9]; at 1.2 µM -1% | [9]; at 3.7 µM -3% | [9]; at 11.0 µM -2% | [9]; at 33.0 µM -1% | [9]; at 100.0 µM 0% | [10]; [17] 26% | [11]; at 1.2 µM -3% | [11]; at 3.7 µM -4% | [11]; at 11.0 µM -8% | [11]; at 33.0 µM -15% | [11]; at 100.0 µM -23%

CC1(C)C(O)OC(O)C1(C)C (stereo unspecified)
active: [11]; at 100.0 µM 77%
inactive: [12]; at 1.2 µM 0% | [12]; at 3.7 µM 0% | [12]; at 11.0 µM 2% | [12]; at 33.0 µM 7% | [12]; at 100.0 µM 30% | [13]; at 1.2 µM 0% | [13]; at 3.7 µM 0% | [13]; at 11.0 µM 4% | [13]; at 33.0 µM 2% | [13]; at 100.0 µM 8% | [14]; at 1.2 µM 0% | [14]; at 3.7 µM -1% | [14]; at 11.0 µM 2% | [14]; at 33.0 µM 1% | [14]; at 100.0 µM 12% | [15]; at 1.2 µM -1% | [15]; at 3.7 µM -1% | [15]; at 11.0 µM 2% | [15]; at 33.0 µM 16% | [15]; at 100.0 µM 10% | [16]; at 1.2 µM -1% | [16]; at 3.7 µM -2% | [16]; [17] 15% | [16]; at 11.0 µM 0% | [16]; at 33.0 µM 5% | [16]; [18] 8% | [16]; at 50.0 µM 69% | [16]; at 100.0 µM 25% | [1]; at 1.2 µM 0% | [1]; at 3.7 µM 2% | [1]; [17] 1% | [1]; at 11.0 µM 2% | [1]; at 33.0 µM 6% | [1]; [18] -10% | [1]; at 50.0 µM 29.4% | [1]; at 100.0 µM 23% | [3]; [17] -9% | [3]; [18] 14% | [3]; at 50.0 µM 58.5% | [4]; at 1.2 µM -10% | [4]; at 3.7 µM -3% | [4]; at 11.0 µM 0% | [4]; at 33.0 µM -5% | [4]; at 100.0 µM 3% | [5]; [17] 32% | [5]; [18] 7% | [5]; at 50.0 µM 24.4% | [6]; at 1.2 µM -7% | [6]; at 3.7 µM -7% | [6]; [17] -8% | [6]; at 11.0 µM -6% | [6]; at 33.0 µM -8% | [6]; [18] -13% | [6]; at 50.0 µM 37.4% | [6]; at 100.0 µM -6% | [7]; at 1.2 µM -1% | [7]; at 3.7 µM 1% | [7]; at 11.0 µM 5% | [7]; at 33.0 µM 5% | [7]; at 100.0 µM 10% | [8]; at 1.2 µM 0% | [8]; at 3.7 µM -1% | [8]; at 11.0 µM 4% | [8]; at 33.0 µM 6% | [8]; at 100.0 µM 18% | [9]; at 1.2 µM 1% | [9]; at 3.7 µM 5% | [9]; at 11.0 µM 11% | [9]; at 33.0 µM 25% | [9]; at 100.0 µM 63% | [10]; [17] 3% | [10]; [18] 56% | [10]; at 50.0 µM 60.8% | [11]; at 1.2 µM -1% | [11]; at 3.7 µM 2% | [11]; at 11.0 µM 13% | [11]; at 33.0 µM 31%

Source: PubChem BioAssay (NCI)
